According to PubChem BioAssay AID504329 (Southern Research Specialized Biocontainment Screening …, 2011):
In all, about 340,000 compounds went through this assay and about 1,000 (0.29%) were called active. A selection follows. Measured potencies and affinities stand elsewhere. Values without a mark were called inactive. No stated cut-off is given here; in the data, inconclusive means inhibition above about 27% without an active follow-up result; inactive means below that.

experiment: NS1A inhibition, H1N1 influenza, cell based functional assay (AID 504329); conditions: percent inhibition, at 12.5 µM, hits give high values

SMILES | inhibition
CCOC(=O)CC(NC(=O)c1cc2cccc(OC)c2oc1=O)c1ccc(OC)cc1 (stereo not drawn) | -20.4%
COc1ccc(-n2c(=O)c3ccccc3n(CC(=O)NC3CCCCC3)c2=O)cc1OC | 10.9%
O=S(=O)(c1ccc(Cl)cc1)N1CCCC1c1cccnc1 (stereo not drawn) | -6.92%
COc1ccc(CNC(=O)C(OC(=O)c2ccco2)c2ccccc2F)cc1 (stereo not drawn) | 4.89%
COc1cc(C(=O)NCc2nnc(SCC(=O)N3CCCCCC3)o2)cc(OC)c1OC | 0.67%
CC[C@@]1(C(=O)OC)N[C@H](CN(C)S(=O)(=O)c2ccc(C(C)(C)C)cc2)[C@@H]2C(=O)N(Cc3ccccc3)C(=O)[C@@H]21 | -9.1%
Cc1ccc(Nc2nc(N)nc(-c3oc4ccccc4c3C)n2)cc1 | -6.47%
O=C(Nc1ccccn1)C(=O)Nc1ccccn1 | -1.25%
O=C(NCc1ccccn1)C(=O)N/N=C/c1ccc2c(c1)OCO2 | -4.91%
Cc1cc(/C=N/NC(=O)C(=O)NCc2ccccn2)c(C)n1-c1ccccc1 | -2.44%
COc1cc(/C=N/NC(=O)C(=O)Nc2ccccn2)ccc1O | -6.98%
COc1ccc(-c2c(C)nc3c(-c4ccc(F)cc4)cnn3c2N)cc1 | -14.5%
COc1cc(C(=O)NC2=NCCS2)ccc1OCc1c(C)noc1C | -1.34%
O=C(CNC(=O)c1cccc(N2C(=O)c3ccccc3C2=O)c1)Nc1ccc(F)c(F)c1 | -11.5%
COc1cc(Br)cc(CN2CCN(C)CC2)c1O | 2.34%
COc1cc(Br)cc(CN2CCN(c3ncccn3)CC2)c1O | -10.6%
COc1cccc(C(=O)Oc2c(CN3CCOCC3)cc(Cl)c3cccnc23)c1 | 4.96%
Cc1c(O)c(CN2CCCC2)cc2c1oc(=O)c1ccccc12 | -0.95%
Cc1ccc2c(c1)N(CCC(=O)NC1CC1)C(=O)C(C)O2 (stereo not drawn) | -4.26%
COC(=O)c1cc(NC(=S)Nc2cc(Cl)cc(Cl)c2)cc(C(=O)OC)c1 | -5.67%
CN(Cc1ccc(F)cc1)C(=O)c1ccc(NC(=O)CC2SC(N3CCCC3)=NC2=O)cc1 (stereo not drawn) | 9.52%
Cc1ccc(OCc2nnc(SCC(=O)Nc3ncc(C)s3)o2)cc1 | -2.25%
CCCC(=O)Nc1ccc(NC(=O)c2cccs2)cn1 | 20.7%
CN(C)c1ccc(CCc2ccc(N)cc2)cc1 | 14.3%
CN(C)c1ccc(CN(C)C2CCCCC2)cc1 | -7.34%

SMILES | inhibition
NC(N)=N/N=C/c1ccc(N(c2ccccc2)c2ccccc2)cc1 | -36.1%
CCN(Cc1ccccc1)c1ccccc1 | -3.09%
Cc1ccc(C)c(NC(=S)N(CCN(C)C)C(C)c2ccccn2)c1 (stereo not drawn) | 4.89%
Cc1cccc(C)c1NC(=S)N(CCN(C)C)C(C)c1ccccn1 (stereo not drawn) | 10.7%
Cc1cc(=O)[nH]c(SCC(=O)Nc2ccc(C)c(S(=O)(=O)N3CCCCC3)c2)n1 | 14%
O=C(CNC(=O)c1ccco1)Nc1ccc2c(c1)OCCO2 | 5.25%
COc1ccc(/C=C/C(=O)NC(=S)NNC(=O)c2c(-c3ccccc3)noc2C)cc1 | -5.37%
Cc1[nH]c(=S)[nH]c(=O)c1CCOc1ccccc1 | 21.1%
NNC(=S)Nc1ccc(S(=O)(=O)N2CCOCC2)cc1 | -2.99%
O=S(=O)(c1ccc(NC(=S)N/N=C/c2ccc(O)c(O)c2)cc1)N1CCOCC1 | 7.64%
O=S(=O)(c1ccc(NC(=S)Nc2ccccc2)cc1)N1CCOCC1 | 1.71%
O=C(N/N=C/c1cc(Cl)cc([N+](=O)[O-])c1O)c1cccc(S(=O)(=O)N2CCOCC2)c1 | 13%
Cc1sc2ncnc(OCC(=O)NC(C)C(C)C)c2c1C (stereo not drawn) | 11.9%
N/C(=N\[N+](=O)[O-])N1CCN(C(=O)OC2CCCC2)CC1 | 0.06%
CCN(CC(=O)Nc1c(F)cccc1F)C(=O)CCNC(=O)c1ccc([N+](=O)[O-])cc1 | -2.66%
O=C(O)c1cccc(-c2ccccc2)c1O | -26.6%
Cc1ccc2oc(-c3ccccc3C(=O)O)cc(=O)c2c1 | 1.72%
CN1CCN(C(=O)Nc2ccc([N+](=O)[O-])cc2)CC1 | 15.5%
COc1ccc(C(=O)COC(=O)Cn2nnc3ccccc32)cc1Br | 18.7%
CCC1Oc2ccccc2N(CC(=O)NCc2ccco2)C1=O (stereo not drawn) | -8.15%
O=C1CN(CC(=O)N2CCCCC2)c2ccccc2O1 | 16%
O=C(CN1C(=O)C2C3C=CC(C3)C2C1=O)OCC(=O)c1ccc(Br)cc1 (stereo not drawn) | 4.57%
O=C(CN1C(=O)c2ccccc2C1=O)OCC(=O)c1ccccc1 | -5.68%
O=C(Cn1[nH]c(=O)c2ccccc2c1=O)OCC(=O)c1ccc(Br)cc1 | 5.91%
COc1ccc(C(=O)COC(=O)C2CC3CCCC(C2)C3=O)cc1Br (stereo not drawn) | -3.01%

SMILES | inhibition
O=C(CN1CCOc2ccccc21)NCc1ccco1 | -0.84%
Cc1c(C)c2ccc(OCC(=O)N3CCN(c4ccccc4)CC3)cc2oc1=O | 4.8%
COc1cc(C2NC(=O)NC(c3ccccc3)=C2C(C)=O)cc(Cl)c1OCC(=O)O (stereo not drawn) | -2.44%
CC[C@@]1(C(=O)OC)N[C@H](CN(C)S(=O)(=O)c2ccc(OC)cc2)[C@@H]2C(=O)N(C)C(=O)[C@@H]21 | -26.2%
Cc1ccc(S(=O)(=O)NCC(=O)OCC(=O)NCc2ccco2)cc1 | -3.09%
O=C(Nc1cccc(Cl)c1)c1cnccn1 | -1.59%
O=C(CCC(=O)Nc1ccc(F)cc1)N/N=C/c1ccc(O)cc1O | 9.41%
Fc1ccc(NC(=S)N/N=C/c2ccc(F)c(F)c2)cc1 | 0.18%
Fc1ccc(NC(=S)NN=Cc2ccccc2Cl)cc1 | -9.24%
O=C(CCC(=O)Nc1ccc(F)cc1)N/N=C/c1ccccc1O | -5.76%
C/C(=N\NC(=S)Nc1ccccc1C)c1ccc(O)cc1 | 10.4%
Cc1cccc(NC(=S)N/N=C/c2cccc(O)c2)c1C | -3.84%
Cc1ccc(S(=O)(=O)NCc2ccccc2)cc1C(=O)N1CCN(S(=O)(=O)c2ccccc2)CC1 | -12.2%
COC(=O)C1SCCN1S(=O)(=O)c1ccc(Cl)cc1 (stereo not drawn) | -20.7%
CN(C)c1nc(OCC(=O)NC(C)(C)C)nc(N(C)C)n1 | -0.43%
O=C(c1ccc(Br)c(S(=O)(=O)N2CCOCC2)c1)N1CCN(C/C=C/c2ccccc2)CC1 | -13%
CC1(c2ccc3c(c2)OCCO3)NC(=O)N(CC(=O)Nc2ccccc2SCC#N)C1=O (stereo not drawn) | -12.2%
Oc1ccc(N=Nc2ccc(Br)cc2)c(O)c1 | -16.2%
O=S(=O)(O)c1cc(O)ccc1O | 1.1%
O=S(=O)(c1cc(O)ccc1O)c1cccc2c(S(=O)(=O)c3cc(O)ccc3O)cccc12 | 12.4%
Oc1ccc(N=Nc2ccc3c(c2)OCCO3)c(O)c1 | 12.8%
CC(OC(=O)c1ncc(Cl)c(Cl)c1Cl)C(=O)NC1CCCCC1C (stereo not drawn) | -15.4%
CN1C=C/C(=C\c2cc[n+](C)c3ccccc23)c2ccccc21 | 1.31%
COc1ccc(/C=C/c2ccc3ccccc3[n+]2C)cc1OC | -10.2%
CC(C)CCC(C)NC(=O)Cc1ccc(S(=O)(=O)N2CCOCC2)s1 (stereo not drawn) | -3.75%

SMILES | inhibition
O=C(Nc1nc(-c2ccccc2)cs1)c1ccco1 | 1.53%
O=C(Nc1nc(-c2ccccn2)cs1)c1ccc2c(c1)OCCO2 | 4.21%
O=C(Nc1nc(-c2ccncc2)cs1)c1ccco1 | 21.8%
O=C(Nc1nc(-c2ccccn2)cs1)c1ccc(Cl)s1 | 12.2%
CC(=O)Nc1ccc(C(=O)Nc2nc(-c3cccnc3)cs2)cc1 | 4.3%
O=C(Nc1nc(-c2ccccn2)cs1)c1cccc(-n2cnnn2)c1 | -28.6%
C/C(=N\NC(=O)C1COc2ccccc2O1)c1ccc(C)o1 (stereo not drawn) | 7.81%
C/C(=N\NC(=O)C1COc2ccccc2O1)c1cccs1 (stereo not drawn) | -4.26%
O=C(Nc1nc2c(F)cccc2s1)C1CC1 | -11.6%
O=C(CN1CCCCC1)Nc1ccc(F)c(Cl)c1 | 6.14%
CC(=O)N1N=C(c2ccc(C)cc2)CC1c1ccc2c(c1)OCO2 (stereo not drawn) | -19.2%
Cc1n[nH]c(C)c1CCN(C)Cc1cn(C)nc1-c1ccccc1F | -2.31%
CCOC(=O)C(CC)n1cnc2c(nnn2-c2ccccc2)c1=O (stereo not drawn) | 4.43%
CC(C)C[C@@H](CNCC(=O)[C@H](Cc1ccccc1)NC(=O)c1[nH]cnc1C(=O)N[C@@H](C)CN)NC(=O)c1nc[nH]c1C(=O)N[C@@H](C)C(=O)O | -9.76%
O=C(NCc1cccs1)Nc1cc(Cl)ccc1Cl | -3.84%
Cc1ccnc2nc(C(=O)Nc3nc4ccccc4s3)nn12 | -12.1%
O=C(Nc1nc(-c2ccccc2)cs1)C1COc2ccccc2O1 (stereo not drawn) | 3.59%
Cc1csc(NC(=O)C2COc3ccccc3O2)n1 (stereo not drawn) | 3.59%
Cc1csc(NC(=O)c2nc3nccc(C)n3n2)n1 | 11.3%
Cc1csc(NC(=O)C2CC(=O)N(c3ccc4c(c3)OCCO4)C2)n1 (stereo not drawn) | -10.8%
COc1ccc(-c2csc(NC(=O)C3CC(=O)N(c4ccc5c(c4)OCCO5)C3)n2)cc1 (stereo not drawn) | -0.66%
C[C@H](NC(=O)c1ccco1)C(=O)Nc1nc(-c2ccccn2)cs1 | 21.6%
CC(NC(=O)c1ccco1)C(=O)Nc1nccs1 (stereo not drawn) | -3.4%
